Source: PubChem
Shown are actives, neighbours in structure and some others; about 6.2% of the full set was active somewhere.
ATXN2 expr inh = inhibitors of ATXN2 expression; HEK-293 ATXN2-luciferase reporter, luminescence, 24 h; Potency, µM (titrated, usually from 57 µM), for inactives: at the highest dose activity change, negative = inhibition, most hits filed as inhibitors; 360,000 compounds, 0.72% hits; note: % is set by controls: 0 for no effect and ±100 for the full control effect; nearly all actives have a fitted effect of over 55% in size
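qHTS (up to 57 uM final) was run with 24 h compound exposure of reporter cells at 37 °C. Each well was multiplexed: SteadyGlo luminescence measured ATXN2-luciferase expression after a fluorogenic Gly-Phe-AFC viability readout (25 uM final).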
ATXN viability = cell viability loss in ATXN counter-screen | S2 cells (HEK-293 line with an ATXN2-luciferase reporter) viability, CellTiter-Fluor protease fluorescence, 24 h | Potency, µM (doses to about 56.7 µM), usual class: cytotoxic | 400,000 compounds, 0.49% hits | AID 651635; note: nearly all actives have a fitted effect of over 40% in size
KB-V1 cytotox = kills drug-selected multidrug resistant KB-V1 cells; KB-V1 MDR cells viability, CellTiter-Glo, 72 h; Potency, µM (doses to about 46.1 µM), hits mostly cytotoxic; 400,000 compounds, 3.4% hits; note: % is set by controls: 0 for no effect and ±100 for the full control effect; nearly all actives have a fitted effect of over 60% in size
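In this primary screen, KB-V1 cells overexpressing P-gp are incubated with library compounds (lowest to highest concentration) for 72 h at 37 degrees C before a luminescent ATP viability read.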
HT1080 IDH1KD tx = kills HT-1080 cells with IDH1 knockdown; HT-1080 IDH1 knockdown viability, ATP luminescence, 48 h; 360,000 compounds, 2% hits; Potency, µM (titrated, usually from 46.1 µM), without a hit: top-dose activity, negative = toxicity, most hits filed as cytotoxic;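 note: 0% = DMSO wells and -100% = cell-free medium wells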
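Assay cells: HT-1080 with IDH1 knockdown, 750 per well, RPMI/5% FBS. Exposure: 48 h at 37 °C following 2 h pre-incubation. Read: CellTiter-Glo luminescence; fitted concentration-response, curve class assigned.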
HT1080NT lethal = kills 2HG-producing HT-1080-NT fibrosarcoma cells; AID 686970; 360,000 compounds, 1.6% hits; HT-1080-NT fibrosarcoma viability, CellTiter-Glo ATP luminescence, 48 h; Potency, µM (highest dose often 46.1 µM), without a hit: at the top dose activity, negative = less viability, most hits filed as cytotoxic;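 note: NT is the 2HG producing partner of a matched IDH1 knockdown line; 0% = DMSO-treated cells and -100% = media-only wells without cells; nearly all actives have a fitted effect of over 55% in size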
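A 48-hour cytotoxicity screen used HT-1080-NT cells plated 2 hours before compound delivery. ATP-based CellTiter-Glo luminescence measured viability, normalized to DMSO and no-cell controls.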
KB-3-1 cytotox = KB-3-1 parental cell cytotoxicity | KB-3-1 viability, CellTiter-Glo ATP luminescence, 72 h | Potency, µM (series often up to 46.1 µM), actives largely listed as cytotoxic | 400,000 compounds, 1.4% hits | AID 1347075; note: % is set by controls: 0 for no effect and ±100 for the full control effect; nearly all actives have a fitted effect of over 60% in size
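Cytotoxicity measured as CellTiter-Glo luminescence after 72 h at 37 C. Compound titrations were pinned onto drug-naive KB-3-1 parental adenocarcinoma cells grown in DMEM with 10% FBS, and normalized data fitted to concentration-response curves.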
Active calls of the source: *; i = inactive; ? = inconclusive; . = not tested or not shown; ! = not confirmed by another sample. Calls come from the whole dose curve; as a rule, active = well fitted curve in the direction sought with a large enough effect; inconclusive = small, poorly fitted or top-dose-only effect, or another doubt; inactive = no such curve, though single readings can be large; an effect the other way counts as inactive or inconclusive. Potency is the fitted concentration of half-maximal effect.

SMILES	ATXN2 expr inh	ATXN viability	KB-V1 cytotox	HT1080 IDH1KD tx	HT1080NT lethal	KB-3-1 cytotox
CS(=O)(=O)N1CCCC(c2nc(-c3ccc(S(=O)(=O)NCc4ccccc4)cc3)no2)C1 (stereo not given)	?	i	3.26µM*	?	?	?
CN(c1ccc(O)cc1)c1nc(O)c(C2=c3ccccc3=NC2=O)s1	.	28.2µM*	i	-23.1%	-7.3%	i
CSc1nnc(CNS(=O)(=O)c2ccc(F)cc2F)n1-c1ccccc1C	.	i	.	.	.	.
N#Cc1c(Cl)cccc1N1CCSCC1	15.6%	i	23.1µM*	-0.6%	8.3%	?
COc1nc(Nc2nc3ccccc3c(=O)[nH]2)nc2ccc(C)cc12	50.0%	?	?	1.3µM*	1.3µM*	?
Cc1ccc(CNC(=O)CCCCn2c(=O)c3ccccc3n(Cc3ccc(Cl)cc3)c2=O)cc1	5.7%	i	i	.	.	i
O=C(c1cccc(Cl)c1Cl)N(Cc1ccco1)Cc1cccs1	.	.	i	.	.	i
CC1CN(C(=O)c2cccc(S(=O)(=O)N3CCN(c4ccc(F)cc4)CC3)c2)CC(C)O1 (stereo not given)	-1.7%	i	?	1.2%	8.0%	i
O=C(N/N=C/c1cccc(Oc2ccccc2)c1)c1cccc(Br)c1	1.6%	i	i	-29.1%	-17.9%	i
Cc1ccc2c(=O)cc(C(=O)Nc3ccc(S(=O)(=O)N4CCCCC4C)cc3)oc2c1C (stereo not given)	-4.4%	i	?	.	.	i
CC(C)CC(=O)Nc1nnc(S(=O)(=O)N(C)Cc2ccc(Cl)cc2)s1	.	.	i	.	.	i
Cc1c(Cl)c([N+](=O)[O-])nn1CCCC(=O)Nc1cccnc1	.	i	?	-3.0%	0.0%	i
CCOc1ccc(-n2c(-c3ccc(OC)cc3)c[n+]3c2CCCCC3)cc1	.	i	i	3.66µM*	?	2.06µM*
CCOc1ccc(NS(=O)(=O)c2ccc(-c3cnc(C4CC4)o3)cc2)cc1	.	i	16.4µM*	?	?	?
CCCCCn1c(=N)n(CC(O)COc2cccc(C)c2)c2ccccc21 (stereo not given)	31.6µM*	20µM*	?	.	.	i
CCN(c1ccccc1)S(=O)(=O)c1ccc(NC(=O)c2cc(=O)c3c(C)cc(C)cc3o2)cc1	15.2%	?	i	.	.	i
Cc1ccc(C)c(N2CCN(C(=O)C3CCN(S(=O)(=O)c4ccc5[nH]c(=O)oc5c4)CC3)CC2)c1	-1.1%	i	i	.	.	i
COc1ccc(-n2c(Cc3cccn3C)nnc2SCC(=O)NCc2ccc(F)cc2)cc1	0.0%	i	?	5.8%	11.3%	i
O=C(Nc1nc2ccccc2[nH]1)c1ccc(Cl)c(S(=O)(=O)N2CCCC2)c1	?	i	14.6µM*	-26.1%	-19.3%	?
O=C(CCCn1c(=O)c2sccc2n(Cc2ccc(F)cc2)c1=O)NCc1ccco1	-27.3%	i	i	?	10µM*	?
O=C(NCc1ccc(Cl)cc1)c1noc2c1CCCCC2	6.0%	i	20.6µM*	2.4%	-5.2%	i
Cc1ccsc1/C=N/NC(=O)c1ccc2c(c1)OCCO2	-36.4%	i	i	-12.7%	-6.0%	i
S=C(c1cn(CCOc2cccc3ccccc23)c2ccccc12)N1CCCC1	-23.9%	i	?	-15.6%	-1.2%	18.4µM*
CC1(C(=O)NCC2CC2)Cc2c(-c3ccc4c(c3)OCO4)ccnc2O1 (stereo not given)	0.0%	i	?	?	?	14.6µM*
COc1cc(/C=N/Nc2nc(Nc3ccc(C)cc3)nc(-n3nc(C)cc3C)n2)cc(OC)c1OC	-16.6%	i	?	2.82µM*	4.47µM*	i
SMILES	ATXN2 expr inh	ATXN viability	KB-V1 cytotox	HT1080 IDH1KD tx	HT1080NT lethal	KB-3-1 cytotox
CCN(CC(=O)NC(C)C)Cc1nc2c(Br)cc(Br)cc2c(=O)[nH]1	.	i	9.2µM*	-1.5%	-29.1%	i
COc1cccc(-c2ccnc(-n3ncc(C(=O)NCc4cccnc4)c3C3CC3)n2)c1	.	i	.	.	.	.
CC(C)C(=O)N1CCN(c2ccc(NC(=O)c3ccc([N+](=O)[O-])o3)cc2Cl)CC1	?	i	?	?	7.31µM*	?
COCCOC(=O)C1=C(C)NC(=O)NC1c1cn(-c2ccccc2)nc1-c1ccccc1 (stereo not given)	8.4%	i	i	.	.	i
COc1ccc(CC(=O)Nc2cccc(-c3nnc(-c4ccco4)o3)c2)cc1	-2.2%	?	?	-11.4%	-9.5%	i
Cc1ccnc(NC(=S)NC(=O)/C=C/c2ccco2)c1	27.0%	i	8.2µM*	?	?	10.3µM*
CN1[C@@H]2CC[C@H]1CC(NC(=O)n1c(=O)[nH]c3ccccc31)C2 (stereo not given in full)	-14.8%	?	.	.	.	.
COc1cccc2c(=O)c(SC(F)(F)C(F)C(F)(F)F)c(C)[nH]c12 (stereo not given)	15.2%	?	i	20.6µM*	?	?
Cc1ccsc1/C=C1\SC(=S)N(CC2CCCO2)C1=O (stereo not given)	39.0%	i	i	11.6%	?	i
O=[N+]([O-])c1ccc2c(c1)C=C/C2=C\c1ccccc1	.	.	i	.	.	i
O=C(NCc1ccc(OC(F)(F)F)cc1)c1cc(-c2ccccc2)nn1CC1CC(c2cccnc2)=NO1 (stereo not given)	-16.8%	i	20.6µM*	-1.0%	-2.2%	i
Cc1cccc(N2C(=O)N(Cc3cccc(C#N)c3)c3ccccc3S2(=O)=O)c1	-9.6%	i	i	.	.	i
C/C=C/c1ccc(OCC(=O)Nc2cc(OC)c(OC)c(OC)c2)c(OC)c1	-1.9%	i	?	-14.3%	-14.7%	?
COc1ccc2[nH]cc(CCCN3C(=O)c4ccccc4C3=O)c2c1	-6.5%	i	23.1µM*	-20.6%	-14.7%	i
Cc1ccc(CNC(=O)C2CCCN(Cc3nc(-c4cccc(C)c4)oc3C)C2)cc1 (stereo not given)	.	.	i	.	.	i
O=C(CCC1N=C2c3ccccc3N=C(SCc3cccc(F)c3)N2C1=O)NCc1cccs1 (stereo not given)	.	.	?	.	.	i
CCCCc1oc2ccccc2c1C(=O)c1cc(I)c(OCCN(CC)CC)c(I)c1	28.2µM*!	.	i	?	?	i
O=C(NCc1ccc(F)cc1)c1ccc(CS(=O)(=O)c2ccc(Br)cc2)o1	.	.	13µM*	-20.6%	-6.0%	i
Cc1ccc([C@H]2C[C@@H](n3cc(-c4ccc(F)cc4)nn3)[C@H](O)CN2C(=O)C2CCCCC2)cc1	-2.3%	?	9.2µM*	-2.8%	1.2%	?
O=C(CCNS(=O)(=O)c1cccc2nsnc12)NC1CCCc2ccccc21 (stereo not given)	4.6%	i	i	-4.6%	-9.3%	i
CCS(=O)(=O)c1ncc(N(Cc2ccccc2)Cc2ccco2)c(C(=O)Nc2ccc(C)c(C)c2)n1	1.0%	i	i	.	.	i
Cc1cc(C)c(S(=O)(=O)N2CCCOC2CNC(=O)C(=O)NCCc2c[nH]c3ccccc23)c(C)c1 (stereo not given)	-38.9%	i	16.4µM*	-28.2%	-1.3%	i
